Laboratory results taken from PubChem BioAssay AID1159580 (chemical genetic matrix, 2015).
“And” between values parts separate entries of the source, which are not always exact repeats. Equal entries are not always repeated. About 2,000 (36%) of roughly 5,500 compounds were called active. Roughly 18% stayed inconclusive and do not appear here. The list shows a part of the results. Values without a mark were called inactive. Cut-off read from the data, not from the text of the source: active = normalized growth mostly below about 0.91 (no sharp cut-off); inconclusive = no clear call, values can overlap the other calls; inactive = mostly above about 0.92.

Test: chemical genetic growth profiling, strain panel (AID 1159580);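 note: tested at 20 µM; growth read once vehicle control cultures reached saturation at 30 °C; 1 = growth at the plate median or of vehicle wells; lower values mean less growth of the strain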
Conditions: S. cerevisiae deletion strains, growth OD

Q: With `NC(=O)c1cc([N+](=O)[O-])cc([N+](=O)[O-])c1` as the compound, how does the normalized growth (locus YAL021C, strain ccr4, stronger effect = lower value) read?
A: The normalized growth was 1.03.

Q: What about the normalized growth (locus YAL026C, strain drs2, stronger effect = lower value) of the same compound?
A: Its normalized growth is 0.962.

Q: What about the normalized growth (locus YAL030W, strain snc1, stronger effect = lower value) of the same compound?
A: Its normalized growth is 1.01.

Q: What about the normalized growth (locus YBL061C, strain skt5, stronger effect = lower value) of the same compound?
A: Its normalized growth is 1.02.

Q: What about the normalized growth (locus YBR009C, strain hhf1, stronger effect = lower value) of the same compound?
A: Its normalized growth is 0.972.

Q: What about the normalized growth (locus YBR021W, strain FUR4, stronger effect = lower value) of the same compound?
A: Its normalized growth is 0.99.

Q: And the normalized growth (locus YBR023C, strain chs3, stronger effect = lower value)?
A: The normalized growth was 1.02.

Q: And the normalized growth (locus YBR171W, strain sec66, stronger effect = lower value)?
A: The normalized growth was 1.04.

Q: And the normalized growth (locus YBR229C, strain ROT2, stronger effect = lower value)?
A: The normalized growth was 1.02.

Q: What about the normalized growth (locus YBR231C, strain swc5, stronger effect = lower value) of the same compound?
A: The normalized growth was 0.991.

Q: What about the normalized growth (locus YBR279W, strain paf1, stronger effect = lower value) of the same compound?
A: The normalized growth was 1.03.

Q: What about the normalized growth (locus YCL011C, strain gbp2, stronger effect = lower value) of the same compound?
A: The normalized growth was 1.02.

Q: What about the normalized growth (locus YCL016C, strain dcc1, stronger effect = lower value) of the same compound?
A: The normalized growth was 1.05.

Q: What about the normalized growth (locus YCL029C, strain bik1, stronger effect = lower value) of the same compound?
A: The normalized growth was 0.983.

Q: What about the normalized growth (locus YCL061C, strain MRC1, stronger effect = lower value) of the same compound?
A: The normalized growth was 1.01.

Q: What about the normalized growth (locus YCL069W, strain vba3, stronger effect = lower value) of the same compound?
A: Its normalized growth is 1.02.

Q: And the normalized growth (locus YCR088W, strain abp1, stronger effect = lower value)?
A: The normalized growth was 1.02.

Q: And the normalized growth (locus YDL005C, strain med2, stronger effect = lower value)?
A: The normalized growth was 1.03.

Q: And the normalized growth (locus YDL035C, strain GPR1, stronger effect = lower value)?
A: The normalized growth was 0.992.

Q: And the normalized growth (locus YDL040C, strain nat1, stronger effect = lower value)?
A: The normalized growth was 1.01.

Q: What about the normalized growth (locus YDL074C, strain BRE1, stronger effect = lower value) of the same compound?
A: The normalized growth was 0.986.

Q: And the normalized growth (locus YDL101C, strain DUN1, stronger effect = lower value)?
A: Its normalized growth is 0.989.

Q: And the normalized growth (locus YDL134C, strain PPH21, stronger effect = lower value)?
A: Its normalized growth is 1.01.

Q: And the normalized growth (locus YDL185W, strain tfp1, stronger effect = lower value)?
A: Its normalized growth is 0.974.

Q: And the normalized growth (locus YDL192W, strain arf1, stronger effect = lower value)?
A: Its normalized growth is 0.986.

Q: And the normalized growth (locus YDR001C, strain nth1, stronger effect = lower value)?
A: Its normalized growth is 1.01.

Q: What about the normalized growth (locus YDR069C, strain doa4, stronger effect = lower value) of the same compound?
A: The normalized growth was 0.979.

Q: What about the normalized growth (locus YDR101C, strain arx1, stronger effect = lower value) of the same compound?
A: Its normalized growth is 0.982.

Q: What about the normalized growth (locus YDR137W, strain rgp1, stronger effect = lower value) of the same compound?
A: Its normalized growth is 1.25 [resistant] (active).

Q: And the normalized growth (locus YDR159W, strain sac3, stronger effect = lower value)?
A: The normalized growth was 1.04.

Q: And the normalized growth (locus YDR162C, strain NBP2, stronger effect = lower value)?
A: The normalized growth was 0.992.

Q: And the normalized growth (locus YDR195W, strain ref2)?
A: The normalized growth was 0.78 (active).

Q: What about the normalized growth (locus YDR297W, strain sur2, stronger effect = lower value) of the same compound?
A: Its normalized growth is 1.

Q: What about the normalized growth (locus YDR318W, strain mcm21, stronger effect = lower value) of the same compound?
A: Its normalized growth is 0.974.

Q: And the normalized growth (locus YDR334W, strain swr1, stronger effect = lower value)?
A: Its normalized growth is 1.03.

Q: What about the normalized growth (locus YDR335W, strain msn5, stronger effect = lower value) of the same compound?
A: Its normalized growth is 1.02.

Q: And the normalized growth (locus YDR388W, stronger effect = lower value)?
A: Its normalized growth is 0.996.

Q: What about the normalized growth (locus YDR392W, strain spt3, stronger effect = lower value) of the same compound?
A: The normalized growth was 0.633 (active).

Q: What about the normalized growth (locus YDR502C, strain sam2, stronger effect = lower value) of the same compound?
A: The normalized growth was 0.983.

Q: What about the normalized growth (locus YEL003W, strain gim4, stronger effect = lower value) of the same compound?
A: The normalized growth was 0.961.

Q: And the normalized growth (locus YEL037C, strain rad23, stronger effect = lower value)?
A: The normalized growth was 1.01.

Q: And the normalized growth (locus YEL061C, strain CIN8 (second series), stronger effect = lower value)?
A: Its normalized growth is 1.02.

Q: And the normalized growth (locus YEL061C, strain CIN8, stronger effect = lower value)?
A: Its normalized growth is 1.01.

Q: What about the normalized growth (locus YER015W, strain faa2, stronger effect = lower value) of the same compound?
A: Its normalized growth is 1.02.

Q: What about the normalized growth (locus YER016W, strain bim1, stronger effect = lower value) of the same compound?
A: The normalized growth was 0.999.

Q: What about the normalized growth (locus YER110C, stronger effect = lower value) of the same compound?
A: The normalized growth was 0.979.

Q: And the normalized growth (locus YER111C, strain swi4, stronger effect = lower value)?
A: The normalized growth was 1.04.

Q: And the normalized growth (locus YER155C, strain BEM2 (second series), stronger effect = lower value)?
A: Its normalized growth is 0.788 (active).

Q: What about the normalized growth (locus YER155C, strain BEM2, stronger effect = lower value) of the same compound?
A: The normalized growth was 1.01.

Q: What about the normalized growth (locus YER167W, strain BCK2, stronger effect = lower value) of the same compound?
A: Its normalized growth is 1.02.

Q: And the normalized growth (locus YFR010W, strain ubp6, stronger effect = lower value)?
A: Its normalized growth is 0.995.

Q: What about the normalized growth (locus YGL078C, strain dbp3, stronger effect = lower value) of the same compound?
A: The normalized growth was 0.995.

Q: And the normalized growth (locus YGL086W, strain mad1, stronger effect = lower value)?
A: The normalized growth was 0.968.

Q: What about the normalized growth (locus YGL167C, strain pmr1, stronger effect = lower value) of the same compound?
A: The normalized growth was 1.02.

Q: And the normalized growth (locus YGL173C, strain kem1, stronger effect = lower value)?
A: Its normalized growth is 1.01.

Q: And the normalized growth (locus YGL227W, strain vid30, stronger effect = lower value)?
A: Its normalized growth is 1.02.

Q: And the normalized growth (locus YGL240W, strain doc1, stronger effect = lower value)?
A: The normalized growth was 0.969.

Q: What about the normalized growth (locus YGL248W, strain PDE1, stronger effect = lower value) of the same compound?
A: The normalized growth was 1.02.

Q: And the normalized growth (locus YGL253W, strain hxk2, stronger effect = lower value)?
A: Its normalized growth is 0.994.

Q: What about the normalized growth (locus YGR078C, strain PAC10, stronger effect = lower value) of the same compound?
A: The normalized growth was 1.

Q: What about the normalized growth (locus YGR135W, strain pre9, stronger effect = lower value) of the same compound?
A: The normalized growth was 0.978.

Q: What about the normalized growth (locus YGR252W, strain gcn5, stronger effect = lower value) of the same compound?
A: Its normalized growth is 0.906.

Q: And the normalized growth (locus YHR013C, strain ard1, stronger effect = lower value)?
A: The normalized growth was 1.09.

Q: And the normalized growth (locus YHR027C, strain rpn1, stronger effect = lower value)?
A: The normalized growth was 0.997.

Q: And the normalized growth (locus YHR030C, strain SLT2, stronger effect = lower value)?
A: Its normalized growth is 1.02 and 0.959.

Q: And the normalized growth (locus YHR079C, strain IRE1 (second series), stronger effect = lower value)?
A: The normalized growth was 0.996.

Q: What about the normalized growth (locus YHR079C, strain IRE1, stronger effect = lower value) of the same compound?
A: The normalized growth was 0.955.

Q: And the normalized growth (locus YHR094C, strain hxt1, stronger effect = lower value)?
A: The normalized growth was 0.954.

Q: What about the normalized growth (locus YHR129C, strain ARP1, stronger effect = lower value) of the same compound?
A: The normalized growth was 1.02.

Q: And the normalized growth (locus YHR142W, strain chs7, stronger effect = lower value)?
A: Its normalized growth is 1.01.

Q: What about the normalized growth (locus YHR200W, strain rpn10, stronger effect = lower value) of the same compound?
A: The normalized growth was 0.997.

Q: What about the normalized growth (locus YIL066C, strain RNR3, stronger effect = lower value) of the same compound?
A: Its normalized growth is 1.01.

Q: What about the normalized growth (locus YIL073C, strain SPO22, stronger effect = lower value) of the same compound?
A: The normalized growth was 0.993.

Q: What about the normalized growth (locus YIL125W, strain kgd1, stronger effect = lower value) of the same compound?
A: The normalized growth was 1.

Q: What about the normalized growth (locus YIR030C, strain dcg1, stronger effect = lower value) of the same compound?
A: The normalized growth was 1.

Q: What about the normalized growth (locus YJL092W, strain hpr5, stronger effect = lower value) of the same compound?
A: The normalized growth was 1.02.

Q: And the normalized growth (locus YJL095W, strain BCK1 (second series), stronger effect = lower value)?
A: Its normalized growth is 1.01.

Q: What about the normalized growth (locus YJL095W, strain BCK1, stronger effect = lower value) of the same compound?
A: The normalized growth was 0.994 and 0.966.

Q: What about the normalized growth (locus YJL115W, strain asf1, stronger effect = lower value) of the same compound?
A: Its normalized growth is 1.02.

Q: What about the normalized growth (locus YJL129C, strain trk1, stronger effect = lower value) of the same compound?
A: The normalized growth was 1.1.

Q: What about the normalized growth (locus YJL134W, strain LCB3, stronger effect = lower value) of the same compound?
A: Its normalized growth is 1.01.

Q: And the normalized growth (locus YJL154C, strain vps35, stronger effect = lower value)?
A: The normalized growth was 1.03.

Q: And the normalized growth (locus YJL164C, strain tpk1, stronger effect = lower value)?
A: Its normalized growth is 0.977.

Q: What about the normalized growth (locus YJL166W, strain qcr8, stronger effect = lower value) of the same compound?
A: Its normalized growth is 1.

Q: And the normalized growth (locus YJL168C, strain set2, stronger effect = lower value)?
A: The normalized growth was 0.997.

Q: And the normalized growth (locus YJL187C, strain SWE1 (second series), stronger effect = lower value)?
A: Its normalized growth is 1.01.

Q: What about the normalized growth (locus YJL187C, strain SWE1, stronger effect = lower value) of the same compound?
A: The normalized growth was 1.03.

Q: And the normalized growth (locus YJR043C, strain POL32, stronger effect = lower value)?
A: The normalized growth was 0.967.

Q: And the normalized growth (locus YJR066W, strain TOR1, stronger effect = lower value)?
A: The normalized growth was 0.918.
